PubChem BioAssay (NCI)
Compounds without any hit were thinned out: in the full panel of roughly 83,000, 20% have a hit.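 How to read the values: 0–100, growth inhibition (40 = 60% inhibited); 0, no net growth; -100 to 0, cell death (-40 = 40% of starting cells died; -100 = all dead).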

Experiments:
Test in all cases: NCI-60 one-dose screen, 48 h (100 = growth as untreated, 0 = no growth, -100 = all killed); active = growth percent below 10; inactive = the rest
RPMI-8226 leukemia = settings: 10 µM
OVCAR-8 ovarian = settings: 10 µM
OVCAR-5 ovarian = settings: 10 µM
OVCAR-4 ovarian = settings: 10 µM
SK-OV-3 ovarian = settings: 10 µM
IGROV1 ovarian = settings: 10 µM
OVCAR-3 ovarian = settings: 10 µM
HS 578T breast = settings: 10 µM
NCI/ADR-RES ovarian = settings: 10 µM
BT-549 breast = settings: 10 µM
MDA-MB-435 melanoma = settings: 10 µM
SW-620 colon = settings: 10 µM
MCF7 breast = settings: 10 µM unless noted
HCT-116 colon = settings: 10 µM
HCC-2998 colon = settings: 10 µM
KM12 colon = settings: 10 µM
T-47D breast = settings: 10 µM

Measured: growth

Nc1nc2c(c(-c3nc(N)nc4c3CCc3ccccc3-4)n1)CCc1ccccc1-2
inactive: RPMI-8226 leukemia 105% | OVCAR-8 ovarian 56.8% | OVCAR-5 ovarian 113% | OVCAR-4 ovarian 101% | SK-OV-3 ovarian 87.2% | IGROV1 ovarian 109% | OVCAR-3 ovarian 115% | HS 578T breast 80.3% | NCI/ADR-RES ovarian 101% | BT-549 breast 109% | MDA-MB-435 melanoma 109% | SW-620 colon 101% | MCF7 breast 95.4% | HCT-116 colon 105% | HCC-2998 colon 114% | KM12 colon 105%

CNC(=S)NC(C)(C)C
inactive: RPMI-8226 leukemia 93.2% | OVCAR-8 ovarian 99.8% | OVCAR-5 ovarian 121% | OVCAR-4 ovarian 113% | SK-OV-3 ovarian 105% | IGROV1 ovarian 105% | OVCAR-3 ovarian 124% | HS 578T breast 104% | NCI/ADR-RES ovarian 105% | BT-549 breast 89.5% | MDA-MB-435 melanoma 106% | SW-620 colon 103% | MCF7 breast 97.4% | HCT-116 colon 102% | HCC-2998 colon 115% | KM12 colon 106%

Cc1cc(NC(=O)CSCC(=O)O)no1
inactive: RPMI-8226 leukemia 120% | OVCAR-8 ovarian 99.3% | OVCAR-5 ovarian 99.6% | OVCAR-4 ovarian 107% | SK-OV-3 ovarian 99.3% | IGROV1 ovarian 114% | OVCAR-3 ovarian 123% | HS 578T breast 78% | NCI/ADR-RES ovarian 107% | BT-549 breast 98.7% | MDA-MB-435 melanoma 105% | SW-620 colon 102% | MCF7 breast 91.9% | HCT-116 colon 101% | HCC-2998 colon 113% | KM12 colon 107%

CC(=O)Cc1cc(-c2cc(CC(C)=O)[nH]n2)n[nH]1
inactive: RPMI-8226 leukemia 109% | OVCAR-8 ovarian 98.5% | OVCAR-5 ovarian 90.2% | OVCAR-4 ovarian 101% | SK-OV-3 ovarian 90.9% | IGROV1 ovarian 104% | OVCAR-3 ovarian 111% | HS 578T breast 93.2% | NCI/ADR-RES ovarian 96.7% | BT-549 breast 88.4% | MDA-MB-435 melanoma 103% | SW-620 colon 98.5% | MCF7 breast 93.2% | HCT-116 colon 103% | HCC-2998 colon 112% | KM12 colon 105%

Cc1cc2nc(CC(=O)c3cccc([N+](=O)[O-])c3)c(=O)[nH]c2cc1C
inactive: RPMI-8226 leukemia 88.4% | OVCAR-8 ovarian 92.7% | OVCAR-5 ovarian 92.1% | OVCAR-4 ovarian 89.4% | SK-OV-3 ovarian 108% | IGROV1 ovarian 91.4% | OVCAR-3 ovarian 102% | HS 578T breast 72.6% | NCI/ADR-RES ovarian 83.9% | BT-549 breast 87% | MDA-MB-435 melanoma 93.9% | SW-620 colon 93.7% | MCF7 breast 74.8% | HCT-116 colon 54.8% | HCC-2998 colon 89.9% | KM12 colon 86.6%

c1csc(-c2cc(-c3cc(-c4cccs4)[nH]n3)n[nH]2)c1
inactive: RPMI-8226 leukemia 94.6% | OVCAR-8 ovarian 104% | OVCAR-5 ovarian 104% | OVCAR-4 ovarian 101% | SK-OV-3 ovarian 97% | IGROV1 ovarian 89.3% | OVCAR-3 ovarian 118% | HS 578T breast 74.6% | NCI/ADR-RES ovarian 99.5% | BT-549 breast 90.7% | MDA-MB-435 melanoma 114% | SW-620 colon 104% | MCF7 breast 75.5% | HCT-116 colon 91.4% | HCC-2998 colon 111% | KM12 colon 105%

N#CC(=Nc1cccc(F)c1)C1=C(O)c2ccccc2C1=O
inactive: RPMI-8226 leukemia 82% | OVCAR-8 ovarian 85.4% | OVCAR-5 ovarian 103% | OVCAR-4 ovarian 88.9% | SK-OV-3 ovarian 98.7% | IGROV1 ovarian 100% | OVCAR-3 ovarian 92.7% | HS 578T breast 99.7% | NCI/ADR-RES ovarian 89.1% | T-47D breast 83.2% | BT-549 breast 89.2% | MDA-MB-435 melanoma 99.4% | SW-620 colon 95.4% | MCF7 breast 83.2% | HCT-116 colon 97% | HCC-2998 colon 101% | KM12 colon 102%

OCCN(CCO)C(=S)S
inactive: RPMI-8226 leukemia 111% | OVCAR-8 ovarian 100% | OVCAR-5 ovarian 120% | OVCAR-4 ovarian 118% | SK-OV-3 ovarian 127% | IGROV1 ovarian 111% | OVCAR-3 ovarian 121% | HS 578T breast 99.7% | NCI/ADR-RES ovarian 105% | BT-549 breast 110% | MDA-MB-435 melanoma 108% | SW-620 colon 106% | MCF7 breast 98.2% | HCT-116 colon 109% | HCC-2998 colon 113% | KM12 colon 107%

CCCCNC(=O)C(=O)NCCCC
inactive: RPMI-8226 leukemia 106% | OVCAR-8 ovarian 105% | OVCAR-5 ovarian 113% | OVCAR-4 ovarian 108% | SK-OV-3 ovarian 123% | IGROV1 ovarian 113% | OVCAR-3 ovarian 108% | HS 578T breast 96.6% | NCI/ADR-RES ovarian 104% | BT-549 breast 98.8% | MDA-MB-435 melanoma 104% | SW-620 colon 104% | MCF7 breast 94.1% | HCT-116 colon 104% | HCC-2998 colon 114% | KM12 colon 102%

OC1OC(COC(c2ccccc2)(c2ccccc2)c2ccccc2)C(O)C(O)C1O (configuration not stated)
inactive: RPMI-8226 leukemia 95.9% | OVCAR-8 ovarian 93.7% | OVCAR-5 ovarian 95.9% | OVCAR-4 ovarian 84.1% | SK-OV-3 ovarian 99.9% | IGROV1 ovarian 95.3% | OVCAR-3 ovarian 104% | HS 578T breast 105% | NCI/ADR-RES ovarian 104% | T-47D breast 87.5% | MDA-MB-435 melanoma 90.9% | SW-620 colon 105% | MCF7 breast 93.3% | HCT-116 colon 90.7% | HCC-2998 colon 110% | KM12 colon 107%

CC(C)COC(=O)COC(=O)OCCOCCOC(=O)OCC(=O)OCC(C)C
inactive: RPMI-8226 leukemia 97.3% | OVCAR-8 ovarian 99.7% | OVCAR-5 ovarian 101% | OVCAR-4 ovarian 110% | SK-OV-3 ovarian 100% | IGROV1 ovarian 105% | OVCAR-3 ovarian 126% | HS 578T breast 124% | NCI/ADR-RES ovarian 106% | T-47D breast 96.7% | BT-549 breast 99.2% | MDA-MB-435 melanoma 119% | MCF7 breast 98.7% | HCT-116 colon 103% | HCC-2998 colon 101% | KM12 colon 104%
